# Laboratory results from PubChem BioAssay (Tox21).
# Values joined by “and” are separate entries in the source; they are usually repeats but may differ in a detail not shown here. Equal values may be shown once. Records with an inconclusive call do not appear. Where a call stands in place of a potency, no number is given. Active and inactive are the calls of the source. Calls come from the whole dose curve; as a rule, active = well fitted cell-killing curve with a large enough effect in the repeat runs (not every such curve was filed as active); inconclusive = weak or mixed curves, or effect the other way; inactive = no such curve, though single readings can be large or run the other way.
# Test: qHTS assay to identify small molecule antagonists of the estrogen related receptor signaling pathway with the pleiotropic PPARgamma coactivator (PGC) from Tox21 10K library - cell viability counter screen (AID 1224840); note: nearly all actives have a fitted effect of over 40% in size
# Details: PGC/ERR reporter cells viability, CellTiter-Fluor, 17.5 h; series mostly up to 92.4 µM; viability change, negative = cytotoxic: at the top concentration
# From the text: National Center for Advancing Translational Sciences [NCATS]
# NIH Chemical Genomics Center [NCGC]
# U.S. Environmental Protection Agency [EPA]
# National Institutes of Environmental Health Sciences [NIEHS]
# National Toxicology Program [NTP]
# U.S. Food and Drug Administration [FDA]
# Estrogen related receptors (ERRs), the first orphan nuclear receptors discovered, play an important role in the control of cellular energy metabolism. ERRs are required for high-energy production in response to the environmental challenges. The pleiotropic PPARgamma coactivator (PGC) is a major partner of ERR and a key regulator in energy homeostasis. Together they have been implicated in the etiology of metabolic disorders such as Type 2 diabetes and metabolic syndrome. ERR-alpha was also identified as an adverse marker for breast cancer progression; ERR-alpha-positive tumors have a poor prognosis. To screen and to identify environmental compounds that perturb the ERR and PGC/ERR signaling pathways could provide valuable information for potential therapeutic or preventive measures in the treatment of metabolic disease. To differentiate true PGC/ERR antagonists or agonist from cytotoxic substances, the assay is multiplexed with cell viability assay.
# Tox21 Assay Protocol Summary:
# The PGC/ERR cells were dispensed at 2,000 cells/5 ul/well in 1536-well white plates using a Multidrop dispenser. After the assay plates were incubated at a 37 C/5% CO2 incubator for 6 hours, 23 nL of compounds dissolved in DMSO, positive and negative controls or DMSO only was transferred to the assay plate by a pin tool. The plates were incubated at 37 C for 17.5 hours. 1 ul/well of CellTiter-Fluor reagent was added into the assay plates using a Flying Reagent Dispenser. After 30-minute incubation at 37 C/5% CO2, the fluorescence intensity in the plates was measured using a ViewLux plate reader.
# Potency is the fitted concentration of half-maximal effect.
SMILES,Potency,"viability change, negative = cytotoxic"
ClC(Cl)(Cl)Br,inactive,–
c1ccc2c(c1)Nc1ccccc1S2,inactive,–
Brc1ccc(Br)cc1,inactive,–
CCN(CC)C(=O)C(C)Oc1cccc2ccccc12 (stereo not given),inactive,–
Clc1cccc(C(Cl)(Cl)Cl)n1,inactive,–
CCC[CH2][Sn]([Cl])([CH2]CCC)[CH2]CCC,1.09 µM (active) and 864 nM (active),–
COc1ccc(CO)cc1,inactive,–
CC(C)(O)C(=O)Nc1ccc([N+](=O)[O-])c(C(F)(F)F)c1,inactive,–
CCCCC(C#N)(Cn1cncn1)c1ccc(Cl)cc1 (stereo not given),inactive,–
CNC(=O)Oc1cccc2c1OC(C)(C)C2,inactive,–
CN(C)P(=O)(N(C)C)N(C)C,inactive,–
CCCCOC(=O)COC(=O)c1ccccc1C(=O)OCCCC,inactive,–
CNC(=S)S,inactive,–
CC(C)(c1ccc(OCC2CO2)cc1)c1ccc(OCC2CO2)cc1 (stereo not given),–,-12% (inactive)
S=c1[nH]c2ccccc2[nH]1,inactive,–
CCCCOCCOC(C)=O,inactive,–
COC(=O)Nc1nc2ccccc2[nH]1,inactive,–
CCC1(c2ccc(N)cc2)CCC(=O)NC1=O (stereo not given),inactive,–
O=NN(c1ccccc1)c1ccccc1,inactive,–
CSc1nc(NC(C)C)nc(NC(C)C)n1,inactive,–

SMILES,Potency,"viability change, negative = cytotoxic"
Cl,inactive,–
Clc1ccc(C(Cl)(Cl)Cl)cc1,inactive,–
O=C(O)c1nn(Cc2ccc(Cl)cc2Cl)c2ccccc12,inactive,–
Cc1cc(Cl)ccc1N=CN(C)C,inactive,–
CC1CC(=O)O1 (stereo not given),inactive,–
CCOP(=S)(OCC)OP(=S)(OCC)OCC,inactive,–
Nc1ccc2ccccc2c1,inactive,–
CCC[CH2][Sn]([Cl])([Cl])[CH2]CCC,492 nM (active) and 486 nM (active),–
CC(C)(c1ccccc1)c1ccc(O)c(C(C)(C)c2ccccc2)c1,54 µM (active) and 54.5 µM (active),–
CC[n+]1c(-c2ccccc2)c2cc(N)ccc2c2ccc(N)cc21,24.2 µM (active),–
C[C@]12CCC(=O)C=C1CC[C@@H]1[C@@H]2CC[C@@]2(C)[C@H]1CC[C@]2(C)O,–,-1.89% [at 42.5 µM] (inactive)
CCC/C=N/O,inactive,–
C[N+](C)(C)C,inactive,–
Nc1ncn[nH]1,inactive,–
CNC(=O)CSP(=S)(OC)OC,inactive,–
C[N+](C)(C)CC(=O)[O-],inactive,–
CC(C)=CC1C(C(=O)OCN2C(=O)C3=C(CCCC3)C2=O)C1(C)C (stereo not given),inactive,–
COc1ccc(C=O)cc1OC,inactive,–
CC1=C(C(=O)Nc2ccccc2)SCCO1,inactive,–
N#Cc1cccnc1,inactive,–
